Sampled rows, rich in hits. Any-hit rate of the full collection: about 3.1%.
PriA SSB inh – K. pneumoniae PriA-SSBct interaction inhibition | inhibition, % at 33 µM | 430,000 compounds, 0.6% hits | AlphaScreen SSBct-PriA binding, biotinylated peptide; in the data active = inhibition mostly above about 37%, no sharp cut-off; inactive = mostly below about 20%;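 note: plate controls were negative control peptide for no effect and reference peptide for full effect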
BoNT A protease – BoNT A light chain protease inhibition; multiplex microsphere protease substrate cleavage, flow cytometry; inhibition, % at 10 µM; 360,000 compounds, 0.17% hits; AID 588499; note: plate controls were buffer without enzyme for full effect and enzyme alone for no effect
Anthrax LF prot – inhibitors of Bacillus anthracis lethal factor protease; multiplex microsphere protease cleavage assay, LF; 360,000 compounds, 0.12% hits; P15917; inhibition, % at 10 µM; note: plate controls were buffer without enzyme for full effect and enzyme alone for no effect
Bead autofluor – counter-screen for toxin protease inhibitors: compound fluorescence. compound autofluorescence counterscreen, microsphere flow cytometry; stronger effect = higher value. 360,000 compounds, 3.1% hits. fluorescence intensity (test concentration not listed); in the data active = fluorescence intensity above about 16000; inconclusive = no clear call, values can overlap the other calls
BoNT-F LC inh – BoNT F light chain protease inhibition; Multiplex microsphere protease cleavage assay, flow cytometry; inhibition, % at 10 µM; AID 588497; 360,000 compounds, 0.22% hits; in the data active = inhibition above about 35%, passing the limit was not always enough; inconclusive = no clear call, values can overlap the other calls; note: plate controls were buffer without enzyme for full effect and enzyme alone for no effect
The depositor's hits bear a star; ? = inconclusive; · = no result shown. Cut-off read from the data, not from the text of the source, unless noted: active = inhibition above about 30%; inconclusive = no clear call, values can overlap the other calls; inactive = below that.

SMILES	PriA SSB inh	BoNT A protease	Anthrax LF prot	Bead autofluor	BoNT-F LC inh
Cc1ccc(OCc2nc(C#N)c(N3CCC(C(N)=O)CC3)o2)cc1	56*	·	·	·	·
CN(c1ccccc1)c1ccc(/C=C/[N+](=O)[O-])cc1	4	70*	29	8391	23
Cc1cc(C(=O)NCC(c2ccco2)N(C)C)no1 (stereo not drawn)	-9	2	-4	19860*	1
O=C(Nc1ccc(Cl)c(N2CCCS2(=O)=O)c1)c1ccco1	8	·	·	·	·
CCCC(=O)Nc1cc(-c2nn(C)c(=O)c3ccccc23)ccc1OC	-11	?	?	?	6
COc1ccc(C(CNC(=O)CNC(=O)c2ccccc2Cl)N2CCCC2)cc1 (stereo not drawn)	-5	-4	-4	7350	9
CCN(CC)c1ccc(/C=N/n2nnnc2N)c(O)c1	·	3	-5	22051*	-4
NS(=O)(=O)c1ccc(CNC(=O)C23CC4CC(CC(C4)C2)C3)cc1	-8	0	-3	3115	-3
COc1ccc(NC(=O)c2cc(-c3cccnc3)nc3c(C)c(C)ccc23)c(OC)c1	2	9	0	17562*	9
C=CCOC(=O)C1=C(C)Nc2nnnn2C1c1cccs1 (stereo not drawn)	-1	7	-12	17729*	6
C/C(CC(O)c1ccc2ccccc2n1)=N/O (stereo not drawn)	·	1	-1	20613*	0
Clc1ccc(OCc2cn3cccnc3n2)c2ncccc12	2	-1	-2	3364	-3
CCOc1cc(C=NNC(=O)COc2nc(C)cc(COC)c2C#N)ccc1O	-3	·	·	·	·
O=C(c1ccccn1)N1CCN(c2ccc(-c3ccccn3)nn2)CC1	157*	·	·	·	·
Cc1nn(C)cc1/C=N\N=C1\CCC2C3CCc4cc(O)ccc4C3CCC12C (stereo not drawn)	-4	·	·	·	·
CCCN1CCCc2cc(CCNS(=O)(=O)c3cc(C)ccc3OCC)ccc21	71*	·	·	·	·
Cc1ccc(OCc2nc(C#N)c(N3CCC(C)CC3)o2)cc1	96*	·	·	·	·
Cc1ccc(C(=O)C(OC(=O)CNS(=O)(=O)c2ccccc2)c2ccccc2)cc1 (stereo not drawn)	-8	?	-2	19423*	2
CC(=O)N1CCN(C(=O)c2oc3ccccc3c2C)CC1	-21	1	-2	5781	5
O=C(NCCCn1ccnc1)C(=O)Nc1ccc2c(c1)N(S(=O)(=O)c1cccs1)CCC2	51*	·	·	·	·
CCOc1ccc(NC(=O)CSc2nc3ccccc3c(=O)n2CCNC(C)=O)cc1	13	2	-1	20012*	2
Cc1cc(C)n2nc(C)c(Br)c2n1	-7	0	1	2275	-6
COc1ccccc1N1CC(C(=O)OCC(=O)c2ccc(F)cc2)CC1=O (stereo not drawn)	-6	0	-6	23806*	-1
COc1ccc(CC(NC(C)=O)C(=O)NC2CCN(C(=O)Nc3ccccc3Cl)CC2)cc1OC (stereo not drawn)	-2	-1	2	4418	-14
O=C(COC(=O)C1CC2C=CC1C2)Nc1ccc2c(c1)OC(F)(F)O2 (stereo not drawn)	-17	0	-1	16493*	1
SMILES	PriA SSB inh	BoNT A protease	Anthrax LF prot	Bead autofluor	BoNT-F LC inh
CCn1c2c(c3cc(Br)ccc31)CCC/C2=N\O	·	-19	-5	29475*	-24
CCC(C(=O)N1CCC2(CC1)OCCO2)c1ccccc1 (stereo not drawn)	-11	?	-2	16484*	1
Cc1cc(=O)[nH]c(SCCOc2ccc3c(c2)CCC3)n1	-5	0	0	9691	5
Cc1cc(C)cc(NC(=O)CC2NCCNC2=O)c1 (stereo not drawn)	-5	?	-2	16440*	-2
Cc1ccccc1C(=O)Nc1c(-c2cccs2)c(=O)c2ccccc2n1C	-9	0	-8	6025	6
CC1Cc2ccccc2N1C(=O)c1cnc2ccccn2c1=O (stereo not drawn)	-5	-2	-2	23725*	-5
COC(=O)c1ccc2c(=O)n(Cc3cccc(Br)c3)c(=S)[nH]c2c1	-4	·	·	·	·
COc1ccnc(CSC(N)=Nc2ccc(F)cc2)c1	46*	0	1	3962	-10
O=C(NC1CCN(c2nccs2)C1)c1ccc2noc(-c3ccccc3)c2c1 (stereo not drawn)	23	·	·	·	·
Cc1nn(C)cc1C(=O)Nc1c(C)nn(Cc2ccccc2Cl)c1C	-6	1	-2	7280	-5
COc1ccc(C(=O)NCCOc2ccc3nnc(-c4ccc(OC)c(OC)c4)n3n2)cc1	2	·	·	·	·
Cc1cccc(NC(=O)COc2ccc3oc4c(c3c2)CCCC4)n1	-8	-2	-4	23564*	-1
Oc1c(I)cc(I)c2cccnc12	58*	0	0	5783	7
CC(CCCO)=NNc1ccc([N+](=O)[O-])cc1[N+](=O)[O-]	-1	·	·	·	·
COc1ccccc1NC(=O)COc1cccc(-n2cnnn2)c1	-6	-6	-1	18765*	-10
Cc1ccc(-c2csc3ncnc(Sc4nnc(CN5CCCCCC5=O)o4)c23)cc1	3	0	-4	16668*	-1
O=C(Nc1cc(Cl)ccc1Cl)c1cccc(Oc2ccccc2)c1	-4	·	·	·	·
c1ccc(Oc2cnc3ccccc3n2)cc1	-3	1	-1	23310*	1
Cc1ccc(-c2nc(CCN3C(=O)c4ccccc4C3=O)cs2)cc1	-12	?	-5	23490*	-4
CC(C)(C)c1nc2ccccc2c2nnc(SCC(=O)NCc3ccco3)n12	9	-1	-1	16855*	-1
CCCN1CCCc2cc(CCNC(=O)c3ccccc3OC)ccc21	73*	·	·	·	·
COc1nc(N)c(S(=O)(=O)c2ccccc2)cc1C#N	-5	?	0	22871*	1
COc1ccccc1N(CC(=O)Nc1ccccc1C)S(C)(=O)=O	-14	0	-2	10372	8
O=C(NCc1n[nH]c(=O)c2ccccc12)C1(c2ccccc2)CCOCC1	11	·	·	·	·
CCCCn1c(SCC(=O)N2CC(C)CC(C)C2)nc2cc(S(N)(=O)=O)ccc21 (stereo not drawn)	-19	0	-2	11266	2
SMILES	PriA SSB inh	BoNT A protease	Anthrax LF prot	Bead autofluor	BoNT-F LC inh
COc1ccc(-c2cc(=O)n(-c3nc4ccccc4[nH]3)[nH]2)cc1	40*	?	10	23993*	2
Cc1ccc(N(Cc2ccccc2)C(=O)c2ccc(S(=O)(=O)N3CCOCC3)cc2)cc1	10	-121	-24	27784*	-177
Cc1ccnc(NC(=O)CCc2c(C)nc3ncnn3c2C)c1	-8	1	-2	20457*	2
Nn1c(-c2ccccn2)n[nH]c1=S	83*	·	·	·	·
CCOc1ccc(NC(=O)N2CCS[C@H](c3ccccc3C)CC2)cc1	5	·	·	·	·
CCn1cc([N+](=O)[O-])c(C(=O)Nc2c(C)nn(Cc3c(F)c(F)c(F)c(F)c3F)c2C)n1	-6	4	0	20974*	4
Cc1ccc(C(=O)OCC(=O)Nc2cc(F)ccc2F)cc1NC(=O)c1ccco1	-5	0	-19	8717	-4
Oc1ccc(NC2=Nc3cccc4cccc2c34)cc1	18	·	·	·	·
Cc1c(Br)c(C(F)(F)F)nn1CC(=O)Nc1sc2c(c1C#N)CC[C@H](C(C)(C)C)C2	-14	·	·	·	·
O=C1OC(Nc2cc(Br)cc3cccnc23)c2ccccc21 (stereo not drawn)	74*	2	-2	2345	-12

Bioassay records: PubChem BioAssay, several laboratories
